In the library only some 4% were active in any assay of this set; here they are far more common.
D1 antag: human D1 dopamine receptor antagonism; P21728; HEK293 TREx D1 cells, calcium flux, dopamine EC80; active compounds read low; activity change, negative = inhibition, % at 10 µM; 360,000 tested, 3.2% active; AID 504652; in the data active = activity change below about -30%; also: % is scaled to controls: 0 for no effect and ±100 for the full control effect
Target sequence (P21728 whole entry, looked up): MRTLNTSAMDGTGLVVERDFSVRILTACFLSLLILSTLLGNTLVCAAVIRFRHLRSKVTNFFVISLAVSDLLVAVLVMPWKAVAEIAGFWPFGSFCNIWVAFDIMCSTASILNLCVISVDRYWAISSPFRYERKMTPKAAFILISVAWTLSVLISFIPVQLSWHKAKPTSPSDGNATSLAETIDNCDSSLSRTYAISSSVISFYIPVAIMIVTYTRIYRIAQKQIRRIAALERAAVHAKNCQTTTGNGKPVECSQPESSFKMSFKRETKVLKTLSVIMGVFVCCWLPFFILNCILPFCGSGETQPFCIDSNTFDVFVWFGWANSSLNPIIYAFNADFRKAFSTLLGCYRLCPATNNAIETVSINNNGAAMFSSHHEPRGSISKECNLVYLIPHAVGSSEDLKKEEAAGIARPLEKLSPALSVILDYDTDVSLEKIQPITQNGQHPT
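Using tetracycline-induced force-coupled D1 Hek293 cells and a calcium dye, signals were followed for 180 s after compound, then for 180 s after EC80 dopamine, to detect inhibitors.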
D1 PAM: human D1 dopamine receptor positive modulation; P21728; potentiation, % at 10 µM; 360,000 tested, 0.036% active; AID 504651; HEK293 TREx D1 cells, calcium flux, dopamine EC20 potentiation; in the data active = potentiation above about 30%; also: 0% is about no effect
D1 ag: human D1 receptor agonism; P21728; HEK293 T-REx D1 cells, calcium flux, agonist mode; activation, % at 2 µM; 360,000 tested, 1% active; also: 0% is about no effect
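Tetracycline-induced HEK293 TREx D1 cells, force-coupled to calcium signalling, were dye-loaded with a no-wash calcium kit. Compound was pin-added after a 10 s baseline. Fluorescence was read kinetically at 1 cycle/s for 180 s, with calcium rises flagged as agonism.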
Glioma ERSR ind: ER stress response induction in glioma; 420,000 tested, 0.02% active; Potency, µM, without a hit: at the highest dose activation, most hits filed as activators; U87-MG GRP78 promoter luciferase reporter, 16 h; active = well fitted activation curve with a large enough effect; inconclusive = small, poorly fitted or top-dose-only effect; inactive = no such curve, though single readings can be large or run the other way; also: potency is read from the fitted curve at half-maximal effect; series mostly up to about 76 µM; % of control where 0% means no effect; nearly all actives have a fitted effect of over 35% in size
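ERSR induction read as luciferase luminescence (Bright-Glo, 10 min at room temperature) in stably transfected human U87-MG glioma cells exposed to compounds for 16 h, using GRP78 as sensor.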
TRHR agonist: activates the human TRH receptor | TRHR cells, calcium flux fluo-8, FDSS agonist mode | activation, % at 2 µM | 360,000 tested, 0.18% active | AID 493084; also: 0% is about no effect
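In this calcium-flux screen, cells bearing human TRHR are dye-loaded with fluo-8, baselined for 10 cycles, then exposed to library compounds; positive kinetic calcium responses during the agonist phase mark hits, with TRH as control.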
TRHR enhancer: TRH receptor (human) allosteric enhancement | P34981 | TRHR cells, fluo-8 calcium fluorescence, EC20 TRH enhancement | enhancement, % at 2 µM | 360,000 tested, 0.66% active; in the data active = enhancement above about 30%; also: 0% is about no effect
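TRHR-expressing cells loaded with fluo-8 calcium dye were read kinetically (ex 480/em 530) during compound addition, then stimulated with an EC20 of TRH (10 nM final). Enhancement of the Gq-mediated intracellular calcium response was scored.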
* marks the source's active call; other numbers are inactive results; ? = inconclusive; . = no result given. Rule as the data show it, unless noted: active = activation above about 30%; inactive = the rest.

SMILES | D1 antag | D1 PAM | D1 ag | Glioma ERSR ind | TRHR agonist | TRHR enhancer
CCN(CC)S(=O)(=O)c1ccc(N2CCCCC2)c(NC(=O)/C(C#N)=C/c2ccc(OC)cc2)c1 | 0.4 | 5.2 | 4.2 | -4.1% | 0.3 | 1.6
COc1ccc(F)cc1C(=O)C1CCCN(C(=O)c2ocnc2C)C1 (configuration not stated) | -31.9* | -1.4 | 1.2 | -2.9% | -1.0 | 2.1
CCCC(=O)N1CCN(c2ccc(NC(=O)c3cc4ccccc4o3)cc2Cl)CC1 | -46.9* | -8.8 | 10.8 | -14.0% | -0.9 | -1.4
Cc1cccc(C(=O)OCc2cc(=O)n3nc(C4CCCCC4)sc3n2)c1 | 18.9 | -2.7 | -0.2 | 1.4% | -0.2 | 0.7
Cc1nnc2n(Cc3ccccc3)c(=O)c3c4c(sc3n12)COC(C)(C)C4 | -4.3 | -0.8 | 1.8 | 13.1% | -0.1 | 4.3
COc1ccccc1N1CCN(C(=O)c2cc(-c3ccc(F)cc3)on2)CC1 | 1.6 | 0.8 | 3.3 | 0.0% | 0.2 | 4.5
COc1cc(NS(C)(=O)=O)ccc1Nc1c2ccccc2nc2ccccc12 | -48.8* | -6.0 | -1.8 | -11.4% | -0.1 | -7.2
Cc1cc(NC(=O)Cc2c(F)cccc2Cl)no1 | -30.4* | -0.1 | -3.9 | -2.5% | -0.8 | -3.7
Cn1c(=O)n(CCCc2ccccc2)c(=O)c2c1nc1n2CCN1c1ccccc1 | -5.6 | -0.2 | -0.9 | -2.8% | -0.2 | -4.9
CC(=O)Nc1cc2c3ccccc3n(C)c2cc1[N+](=O)[O-] | . | . | . | -5.9% | . | .
Cc1csc(Nc2cccc3ccccc23)n1 | -45.8* | -6.3 | -0.4 | 6.5% | 0.2 | 10.7
N#C/C(=N\Nc1cccc([N+](=O)[O-])c1)C(=O)c1ccc(Br)cc1 | -34.2* | -2.9 | 21.3 | -7.5% | 0.8 | -5.8
O=C1CC(c2ccccc2)CN1C(=O)c1ccccc1 (configuration not stated) | -0.3 | -7.5 | -0.2 | -2.2% | -0.9 | 21.1
Cc1ccc(NC(=O)CSc2nnc(-c3ccc(S(=O)(=O)N4CCOCC4)cc3)n2C)cc1 | -8.1 | -0.7 | 8.9 | -0.6% | -3.2 | -4.1
CC(O)c1nc2ccccc2[nH]1 (configuration not stated) | . | . | . | -2.8% | . | .
COc1ccc(C(CNC(=O)c2ccc(-n3cnnn3)cc2)N2CCOCC2)cc1 (configuration not stated) | -47.0* | -8.1 | 0.9 | -3.0% | -0.3 | 7.2
Cc1cccc(CCN2CCN=C2Nc2ccccc2)c1 | -39.8* | -0.1 | 46.1* | 1.8% | 19.3 | -11.2
CCc1ccccc1OC[C@@H](O)CN[C@H]1CCCc2ccccc21 | -51.8* | 26.5 | 97.3* | -10.5% | 2.9 | -2.7
CN(Cc1ccccc1)C(=O)c1nc2ccccn2c1CNCCn1cccn1 | -3.9 | -0.2 | 10.1 | -3.0% | -0.7 | 34.4*
O=C(c1cc(COc2cccc(C(F)(F)F)c2)on1)N1CCC(c2ccncc2)CC1 | 12.3 | -4.2 | 0.5 | 1.9% | 1.4 | -11.6
CC(=O)c1ccc(OCc2cc(C(=O)N3CCC(c4ccncc4)CC3)no2)cc1 | -21.0 | -9.2 | 17.8 | 2.3% | 0.0 | 5.7
CCOC(=O)C1=C(C)NC2=C(C(=O)CCC2)C1c1ccc(O)c(OCC)c1 (configuration not stated) | 0.5 | -0.2 | 0.7 | -3.6% | -0.2 | 34.1*
COc1cc(OC)c2c(-c3ccccc3)cc(=O)oc2c1C(CCN1CCOCC1)c1ccc2c(c1)OCO2 (configuration not stated) | . | . | . | -0.5% | . | .
CCCCN(C(=O)C1CC1)C1CCS(=O)(=O)C1 (configuration not stated) | 36.9 | -2.4 | 5.8 | -6.0% | -0.8 | -1.9
COc1nc(N2CCCC2)nc(-n2nnc(C(C)=O)c2C)n1 | 5.4 | -1.1 | -0.3 | -1.6% | 0.4 | 1.4
SMILES | D1 antag | D1 PAM | D1 ag | Glioma ERSR ind | TRHR agonist | TRHR enhancer
O=S(=O)(Cc1ccccc1)N1CCN(C/C=C/c2ccccc2)CC1 | -32.9* | -12.3 | 47.4* | 1.6% | -1.6 | 1.3
Cc1ccc2cc(CN(CC3CCCO3)C(=S)NCc3ccco3)c(=O)[nH]c2c1 (configuration not stated) | -11.6 | 2.6 | 2.2 | -2.5% | -0.4 | 6.8
C#CCn1c(=NC(=O)c2sc3ccccc3c2Cl)sc2cc(S(N)(=O)=O)ccc21 | 4.8 | 0.8 | 1.1 | 1.9% | 0.8 | -3.2
Cc1ccc(-n2cnnn2)c2cccnc12 | -0.1 | -0.9 | 6.2 | -2.4% | 0.3 | 5.7
CCN(c1ccc(N=Cc2c(O)n(Cc3ccc(OC)cc3)c(=O)c3ccccc23)cc1)C(C)C | -1.1 | 4.8 | 57.5* | -2.1% | -0.2 | 8.7
Cc1ccc(C)c(NC(=S)NNC(=O)c2ccco2)c1 | -35.3* | -8.0 | 2.5 | -0.4% | 0.4 | 6.5
O=C1CCN2C=Nc3cccc4ccc1c2c34 | -0.9 | -3.6 | 170.3* | -2.3% | 136.2* | 5.2
CCc1ccc(NC(=O)c2n[nH]c(=O)c3ccccc23)cc1 | 2.1 | -8.9 | 3.0 | 6.1% | 0.8 | -2.7
O=C1CC(c2ccco2)CC2=C1C(c1cccnc1)n1nc(C(F)(F)F)nc1N2 (configuration not stated) | 0.0 | -4.5 | 11.0 | -2.9% | -0.3 | 11.7
CN(C)CCCNc1nc2cc(-c3cccc(Cl)c3)sc2c(=O)n1C | . | . | . | -2.6% | . | .
Cc1ccc(NC(=S)NC(=O)c2ccc(-c3ccc(Cl)cc3)o2)c(O)c1 | 5.3 | -16.6 | 0.9 | -8.4% | -2.8 | 2.6
Cc1ccccc1-c1noc(-c2ccc(O)cc2)n1 | -41.5* | 3.9 | 67.8* | 9.5% | -0.7 | 5.2
COc1ccc(NC(=O)CN(C)C2CCCCC2)cc1Cl | -44.8* | 3.2 | 3.0 | -4.5% | 1.8 | -1.1
O=C(Nc1ncccn1)C1c2ccccc2Oc2ccccc21 | 8.1 | 5.0 | 4.3 | -5.6% | 0.8 | -1.1
O=C(Cc1c[nH]c2ccccc12)Nc1cccc(S(=O)(=O)N2CCCCC2)c1 | -30.3* | -8.1 | -0.1 | . | 0.3 | -0.2
CCOC(=O)c1sc(NC(=O)C2c3ccccc3Oc3ccccc32)c(C(=O)OCC)c1C | 0.7 | 3.5 | 0.5 | -1.7% | -0.5 | 32.5*
O=C(c1ccccc1)N1CCCc2ccccc21 | -2.4 | -3.8 | 1.0 | -6.1% | -0.4 | 0.6
Cc1ccc2oc(=O)n(CC(=O)OCCC(C)C)c2c1 | -3.8 | -5.3 | 1.9 | -3.9% | -0.6 | 35.2*

From PubChem BioAssay
